Assay results taken from PubChem BioAssay (NCATS).
Values joined by “and” are separate entries in the source; they are usually repeats but may differ in a detail not shown here. Equal entries are not always repeated. Records with an inconclusive call do not appear. Where a call stands in place of a potency, no number is given. Active and inactive are the calls of the source. Calls come from the whole dose curve; as a rule, active = well fitted inhibition curve with a large enough effect; inconclusive = small, poorly fitted or top-dose-only effect; inactive = flat fitted curve, though single readings scatter.

Tested on: Zika virus NS2B-NS3 protease
Assay: Primary screen GU AMC qHTS for Zika virus inhibitors (AID 1347154); note: nearly all actives have a fitted effect of over 70% in size
Details: Zika NS2B-NS3 unlinked protease, AMC fluorogenic substrate; series mostly up to 54.1 µM
Summary of the method: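 Unlinked Zika NS2B hydrophilic domain/NS3 protease domain noncovalent complex (25 nM final) in 10 mM Tris-HCl pH 8.0, 0.01% Tween 20, with AMC peptide substrate. Fluorescence (ex 340, em 450 nm) change over 15 min, room temperature; percent inhibition fitted to 4-parameter Hill equation.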
Potency is the fitted concentration of half-maximal effect.

| Compound | Potency |
| --- | --- |
| O=c1oc2ccccc2c(O)c1C(CC(O)c1ccc(-c2ccc(Br)cc2)cc1)c1ccccc1 (configuration not stated) | 14.1 µM (active) |
| Cn1c(CCCC(=O)O)nc2cc(N(CCCl)CCCl)ccc21 | inactive |
| C=C1CC[C@@]2(O)[C@H]3Cc4ccc(O)c5c4[C@@]2(CCN3CC2CC2)[C@H]1O5 | inactive |
| CCN(CC)CCOC(=O)C(O)(c1ccccc1)c1ccccc1 | inactive |
| C[C@]12CCC(=O)C(O)=C1CC[C@@H]1[C@@H]2CC[C@]2(C)C(=O)CC[C@@H]12 | inactive |
| CCOP(=S)(OCC)Oc1cc(C)nc(C(C)C)n1 | inactive |
| Oc1cccc2cccnc12 | inactive |
| Clc1cccc(N2CCNCC2)c1 | inactive |
| CCCC1CCCCN1 (configuration not stated) | inactive |
| CC1=C2C[C@@H]3[C@@H](CC=C4C[C@@H](O)CC[C@@]43C)[C@@H]2CC[C@]12O[C@H]1C[C@H](C)CN[C@H]1[C@H]2C | inactive |
| CCCN1CCC[C@@H]2Cc3nc(N)ncc3C[C@H]21 | inactive |
| COc1ccc(C(=O)c2c(C)n(CCN3CCOCC3)c3ccccc23)cc1 | inactive |
| CC(C)NCC(O)c1ccccc1Cl (configuration not stated) | inactive |
| O=[N+]([O-])c1cc([As](=O)(O)O)ccc1O | inactive |
| O=C1CC[C@@]2(O)[C@H]3Cc4ccc(O)c5c4[C@@]2(CCN3CC2CC2)[C@H]1O5 | inactive |
| FC(F)(F)c1cccc(C2=CCN(CCc3ccc4ccccc4c3)CC2)c1 | inactive |

| Compound | Potency |
| --- | --- |
| COc1ccc(Cc2nccc3cc(OC)c(OC)cc23)cc1OC | inactive |
| N#CC(C#N)=Cc1ccc(O)c(O)c1 | inactive |
| COC[C@@H](NC(C)=O)C(=O)NCc1ccccc1 | inactive |
| CN(C)[C@@H]1C(=O)C(C(N)=O)=C(O)[C@@]2(O)C(=O)C3=C(O)c4c(O)cccc4[C@@](C)(O)[C@H]3C[C@@H]12 | inactive |
| C=C1C[C@@H]2[C@H](CC[C@]3(C)C(=O)CC[C@@H]23)[C@@]2(C)C=CC(=O)C=C12 | inactive |
| O=C(NC(O)C(Cl)(Cl)Cl)NC(O)C(Cl)(Cl)Cl (configuration not stated) | inactive |
| CN(C)CCN(C)CCc1ccc(Cl)c(Cl)c1 | inactive |
| CNC(=O)N1N=C(c2ccc(N)cc2)c2cc3c(cc2CC1C)OCO3 (configuration not stated) | inactive |
| O=P1(NCCCl)OCCCN1CCCl (configuration not stated) | inactive |
| CN(C)CCc1ccc(O)cc1 | inactive |
| CCCC(C)(COC(N)=O)COC(=O)NC(C)C (configuration not stated) | inactive |
| NCCc1cc(O)c(O)cc1O | 4.55 µM (active) and 21.2 µM (active) |
| CN1CCN(C(=O)O[C@H]2c3nccnc3C(=O)N2c2ccc(Cl)cn2)CC1 | inactive |
| CNC(=O)c1ccc(N2C(=S)N(c3ccc(C#N)c(C(F)(F)F)c3)C(=O)C23CCC3)cc1F | inactive |
| Oc1ccc(Cl)cc1Cc1ccccc1 | inactive |
| c1ccc2c(c1)Nc1ccccc1S2 | inactive |
